A selection: hits, their analogues and other compounds. The true share with any hit is near 14%.
Pf growth 96h: P. falciparum growth inhibition at 96 hours; P. falciparum luciferase reporter growth, 96 h; Potency, µM (highest dose often 28.7 µM), without a hit: at the top dose activity change, negative = inhibition, usual class: inhibitors; 320,000 compounds, 6.9% hits; further: potency means the concentration at half of the fitted maximal effect
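Cell-based qHTS: luciferase-tagged P. falciparum in erythrocytes (2% hematocrit, 0.05% parasitemia final) incubated with compounds for 96 hours, 37 C, 5% CO2; luciferase detection reagent then added and luminescence measured.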
Marburg entry inh: Marburg virus entry inhibition; Marburg virus pseudotyped entry inhibition, cell reporter; Potency, µM (doses to about 37.8 µM), for inactives: at the top dose activity change, negative = inhibition, actives largely listed as inhibitors; 300,000 compounds, 1.8% hits; calls by dose curve; tested in HEK293 cells; further: potency means the concentration at half of the fitted maximal effect
Pf growth 48h: P. falciparum growth inhibition at 48 hours (one generation) | P. falciparum luciferase growth in erythrocytes, 48 h | Potency, µM (doses to about 28.7 µM), inactives show top-dose activity change, negative = inhibition, usual class: inhibitors | 310,000 compounds, 5.9% hits | AID 504832; further: potency means the concentration at half of the fitted maximal effect
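Luciferase-expressing P. falciparum in infected erythrocytes (2% hematocrit, 0.1% parasitemia final) in RPMI 1640/0.5% Albumax were exposed to compound for 48 hours at 37 C, 5% CO2; growth read as luminescence.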
HCV inhibitor: inhibitors of hepatitis C virus infection | 340,000 compounds, 3.4% hits | Potency, µM (top dose mostly 41.8 µM), for inactives: at the top dose activity change, negative = inhibition, most hits filed as inhibitors | Huh7.5.1 HCVcc-Cre infection, luciferase reporter, 44 h; further: potency means the concentration at half of the fitted maximal effect
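Infectious HCVcc-Cre (~0.5 moi) was added to cells just after compound, with cells seeded 4 h earlier at 1,000 per well. Luciferase activity after 44 h culture reported infection; substrate was incubated 15 min at room temperature before reading.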
LASV entry inh: blocks Lassa virus binding to or entry into cells. Lassa virus pseudotype entry inhibition, cell reporter. Potency, µM (doses to about 37.9 µM), without a hit: at the top dose activity change, negative = inhibition, most hits filed as inhibitors. 300,000 compounds, 1.2% hits. AID 540256; calls by dose curve; tested in HEK293 cells; further: potency means the concentration at half of the fitted maximal effect; nearly all actives have a fitted effect of over 50% in size
HCMV inh: human cytomegalovirus inhibition; 410,000 compounds, 4.5% hits; activity change, negative = inhibition, % at 57.5 µM; HFF cells, HCMV-luciferase reporter, 72 h; active compounds read low; in the data active means activity change below about -60%; inconclusive means no clear call, values can overlap the other calls; inactive means above about -39%
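Human foreskin fibroblasts infected with luciferase-reporter HCMV at MOI 1 PFU/cell, compounds at two doses. Luciferase measured 72 h post infection; normalized to buffer-only basal and Salinomycin (10uM) controls.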
Starred values were filed as active, the others as inactive; ? = inconclusive; . = not tested or not shown; [ ] = another dose, or the depositor's remark. Unless noted, the call rests on the fitted dose curve; in most records, active means well fitted inhibition curve with a large enough effect; inconclusive means small, poorly fitted or top-dose-only effect, or another doubt; inactive means no such curve, though single readings can be large or run the other way. On the % scale 0 is the no-effect control and ±100 the full control effect.

SMILES | Pf growth 96h | Marburg entry inh | Pf growth 48h | HCV inhibitor | LASV entry inh | HCMV inh
CCCc1cc(NCCCN2CCOCC2)n2c(nc3ccccc32)c1C#N | -19.5% | -9.8% | -22.4% | ? | -1.0% | -60.1*
C[C@H](CO)N1C[C@H](C)[C@@H](CN(C)C(=O)Nc2ccc(C(F)(F)F)cc2)Oc2ccc(NS(=O)(=O)c3ccc(F)cc3)cc2C1=O | . | . | . | -21.7% | . | -32.7
COc1cccc(Nc2nccc3[nH]c(-c4cccc(F)c4)cc23)c1 | . | . | . | . | . | -20.7
O=C(Nc1ccc(Cl)cc1)Nc1cccc2nsnc12 | -96.0% | . | -42.0% | ? | . | 80.4
CC(C)(C)c1ccc(C(=O)N2CCN(c3nc4ccccc4o3)CC2)cc1 | 10.5% | . | . | 10µM* | . | -4.2
Cc1nc2ccccn2c1-c1ccnc(SCc2ccc(Cl)cc2)n1 | 1.85µM* | -21.2%[46.1 µM] | 5.86µM* | ? | -7.8% | ?
Cc1noc(C)c1S(=O)(=O)N(C)C[C@H]1Oc2ccc(NS(=O)(=O)c3ccc(F)cc3)cc2C(=O)N([C@H](C)CO)C[C@@H]1C | . | . | . | -11.3% | . | -17.4
OC(COc1ccccc1)CN(Cc1ccccc1)CC(O)COc1ccccc1 (stereo not drawn) | ? | . | ? | -9.3% | . | 1.9
COc1ccc(Oc2nc3c(c(=O)n(C)c(=O)n3C)n2Cc2ccccc2Cl)cc1 | . | ? | . | . | -3.7%[46.1 µM] | -1.0
COC(=O)c1nnc(C(=O)NCc2ccccc2)c2[nH]c3ccccc3c12 | . | -14.5%[14.2 µM] | . | . | . | .
CN[C@H]1CCc2cc(OC)c(OC)c(OC)c2-c2ccc(OC)c(=O)cc21 | . | . | . | -7.5% | . | -95.0*
CCOC(=O)Cc1csc(NC(=O)c2ccc([N+](=O)[O-])cc2[N+](=O)[O-])n1 | ? | 12.2% | 0.2% | -10.3% | ? | -4.3
COc1ccc(O[C@H]2C=C[C@@H](c3ccccc3)O[C@H]2COC(=O)CCC(C)=NOC[C@@H](O)COCc2ccco2)cc1 | . | 9.9%[14.2 µM] | . | . | 0.0%[14.3 µM] | .
CC(C(=O)Nc1ccccc1-c1ccccc1)N1CCN(S(=O)(=O)c2ccccc2)CC1 (stereo not drawn) | 9.28µM* | ? | 6.57µM* | ? | ? | ?
Cc1ccc(-c2nc(CSCC(=O)N3CCCC3)c(C)o2)cc1 | -8.1% | -1.7% | ? | ? | 0.7% | ?
Cc1cc(=O)oc2c3c(cc(OCC(=O)NCc4ccco4)c12)OC(C)(C)CC3 | 8.28µM* | . | ? | ? | . | -30.2
CCOc1ccc(N(C(=O)c2snc(C(N)=O)c2N)C(C(=O)NCC2CCCO2)c2ccco2)cc1 (stereo not drawn) | 10.1% | 12.6µM* | -19.7% | -20.2% | ? | -36.2
O=C1CCCCC(=O)[C@H](OC(=O)c2ccccc2)C[C@H](c2ccccc2)O1 | . | . | . | . | . | 13.1
Cc1cc(C(=O)COC(=O)c2cccc(NS(C)(=O)=O)c2)c(C)n1CC1CCCO1 (stereo not drawn) | . | 5.62µM* | . | ? | 10µM* | -27.0
CCN1C(=O)[C@H]2[C@@H](c3ccc(-c4cccc(Cl)c4)cc3)N[C@@](C)(C(=O)OC)[C@H]2C1=O | ? | . | 13.1µM* | 5.5% | . | 4.1
CCOC(=O)Nc1cc(OC)cc2ccc(C)nc12 | . | . | . | . | . | -34.2
CC1Cc2c([nH]c3ccccc23)C2c3ccccc3CN12 (stereo not drawn) | -12.1% | ? | -18.3% | -31.4% | ? | 36.3
O=C(O)CC(Cc1ccc(Br)cc1)C(=O)O (stereo not drawn) | ? | 23.8% | 0.9% | 23.4% | 14.2% | 23.2
COC(=O)C1=C(C)N(Cc2ccc(C(F)(F)F)cc2)C(=NCC2CC2)NC1c1cccc(Cl)c1 (stereo not drawn) | . | . | . | . | . | -101.5*
O=C(CCCN1C(=O)C(c2ccccc2)Oc2cccnc21)NCCc1ccc(Cl)cc1 (stereo not drawn) | 9.28µM* | . | ? | ? | . | -29.0
OCC1(CCCc2ccccc2)CCN(Cc2ccc(F)cc2)CC1 | -22.8% | ? | -18.8% | 4.2% | -29.1% | -36.0
COc1ccc(C)cc1Nc1n[n+](-c2ccccc2)c(-c2ccc(C(=O)O)cc2)s1 | 2.33µM* | . | 17.6% | 7.5% | . | -13.6
Cc1ccccc1C(=O)N1CCN(c2ccc(NC(=O)c3cccc(OC(C)C)c3)cc2)CC1 | -14.6% | 11.0% | ? | ? | -2.3% | -3.2

From PubChem BioAssay
